Source: PubChem BioAssay (Tox21)
A number with no mark means an inactive call. Results filed as inconclusive are left out. Entries that show only a call come without a potency. Activity calls are given as the source filed them. Unless noted, calls come from the whole dose curve; as a rule, active = well fitted curve in the direction sought with a large enough effect in the repeat runs; inconclusive = weak or mixed curves; inactive = no such curve, though single readings can be large; an effect the other way counts as inactive or inconclusive.

Legend:
[1] = qHTS assay to identify small molecule agonists of the estrogen receptor alpha (ER-alpha) signaling pathway in the presence of an antagonist - cell viability counter screen (AID 1259386);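 note: series mostly up to about 92 µM; cells exposed to compounds for 22 h at 37 °C before the viability read; nearly all actives have a fitted effect of over 30% in size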
Method in brief: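 Cells are starved of estrogens for 5 days in charcoal-stripped serum, seeded for 24hr and co-treated with ICI-182,780 (10.0nM final) and test compounds. After 22hr at 37C, viability is read as CellTiter-Fluor fluorescence.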

[2] = target: Progesterone receptor (Homo sapiens) (UniProt P06401); assay: qHTS assay to identify small molecule agonists of the progesterone receptor (PR) signaling pathway (AID 1346784; calls by dose curve; note: nearly all actives have a fitted effect of over 30% in size)
Method in brief: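 Seed PR-UAS-bla HEK 293T cells (2% charcoal-stripped FBS), incubate 6 hr at 37C; add compounds in DMSO, 16 hr at 37C; add LiveBLAzer B/G substrate, 2 hr RT; read fluorescence intensity.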

[3] = target: Progesterone receptor (Homo sapiens) (UniProt P06401); assay: qHTS assay to identify small molecule antagonists of the progesterone receptor (PR) signaling pathway (AID 1346795; active = well fitted inhibition curve with a large enough effect in the signal ratio in the repeat runs, not every such curve was filed as active; the % refers to the signal ratio)
Method in brief: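 Screening used a GripTite HEK293T line with PR-responsive UAS-beta-lactamase. Cells were challenged with compound in the presence of 1 nM R5020 final for 16 hr at 37C; B/G FRET substrate, 2 hr room temperature, fluorescence.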

[4] = qHTS assay to identify small molecule antagonists of the progesterone receptor (PR) signaling pathway - cell viability counter screen (AID 1346798); note: series mostly up to about 92 µM; nearly all actives have a fitted effect of over 50% in size
Method in brief: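 Measures cytotoxicity in parallel with the PR antagonist reporter read: HEK293T PR-UAS-bla cells get compound and R5020 for 16 hr, and remaining viable cells are quantified by CellTiter-Glo luminescence.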

[5] = qHTS assay to identify small molecule agonists of the progesterone receptor (PR) signaling pathway - cell viability counter screen (AID 1346799; calls by dose curve; note: nearly all actives have a fitted effect of over 45% in size)
Method in brief: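 Using the same plates as the PR reporter screen, HEK293T PR-UAS-bla cells received compounds for 16 hr at 37C and were then lysed with CellTiter-Glo; luminescence was read 30 min later at room temperature.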

[6] = qHTS assay to identify small molecule antagonists of the TGF-beta/Smad signaling pathway - cell viability counter screen (AID 1346824); note: nearly all actives have a fitted effect of over 50% in size
Method in brief: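 SBE-bla HEK 293T cells were plated overnight at 37 C, then given compounds in DMSO plus TGF-beta1 (added as 0.25 ng/mL solution) for 5 hr. After the bla read, CellTiter-Glo was added to the same wells and luminescence read after 30 min at room temperature.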

[7] = target: Thyrotropin-releasing hormone receptor (Homo sapiens) (UniProt P34981); assay: qHTS assay to identify small molecule agonists of the thyrotropin-releasing hormone receptor (TRHR) signaling pathway (AID 1346891; calls by dose curve;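 note: HEK293 cells expressing TRHR with calcium dye readout; series mostly up to about 58 µM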)
Method in brief: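 Overnight-plated (18 h, 37 °C, 5% CO2) TRHR-Hek293 cells; 2 h calcium dye at 37 °C; compound in DMSO; 3-min kinetic fluorescence read.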

[8] = Human pregnane X receptor (PXR) small molecule agonists, qHTS cell viability counter screen (AID 1346977); note: nearly all actives have a fitted effect of over 50% in size
Method in brief: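 After a 5hr pre-incubation, PXR-Luc HepG2 cells received compounds plus positive control in DMSO and were kept 24hr at 37C. Cell viability was quantified by fluorescence from CellTiter-Fluor added for the final hour.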

[9] = Caspase-3/7 induction in HepG2 cells by small molecules, qHTS assay (AID 1346978); note: nearly all actives have a fitted effect of over 15% in size
Method in brief: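 Wild-type HepG2 cells (2,000/well) were settled 5 h at 37 C, 5% CO2, then exposed to compounds in DMSO for 17 h. Caspase-3/7 activity was read by luminescence 30 min after adding Caspase-Glo 3/7 reagent at room temperature.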

[10] = Caspase-3/7 induction in CHO-K1 cells by small molecules, qHTS cell viability counter screen (AID 1346979); note: nearly all actives have a fitted effect of over 35% in size
Method in brief: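 Multiplexed with Caspase-Glo 3/7 in CHO-K1 cells, this counter screen added CellTiter-Fluor after 16hr of compound exposure and recorded fluorescence 1hr later.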

[11] = Caspase-3/7 induction in HepG2 cells by small molecules, qHTS cell viability counter screen (AID 1346981); note: series mostly up to about 92 µM; nearly all actives have a fitted effect of over 30% in size
Method in brief: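 Steps: seed 2,000 HepG2 cells per well; incubate 5 hr at 37 C; pin-add compounds in DMSO; incubate 16 hr; add CellTiter-Fluor; after 1 hr at 37 C and 5% CO2, read fluorescence.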

[12] = target: Cytochrome P450 2D6 (Homo sapiens) (UniProt P10635); assay: Cytochrome P450 Family 2 Subfamily D Member 6 (CYP2D6) small molecule antagonists: luciferase reporter qHTS assay (AID 1671196); note: nearly all actives have a fitted effect of over 50% in size; note: potency is the fitted concentration of half-maximal effect
Method in brief: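 P450-Glo format: CYP2D6 converts a proluciferin substrate to luciferin in an NADPH-driven reaction lasting 1 h at room temperature. Light output, proportional to CYP2D6 activity, reflects interference by test chemicals.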

[13] = qHTS assay to identify small molecule agonists of the TGF-beta/Smad signaling pathway - cell viability counter screen (AID 1346829); note: top concentration of the series differs between compounds; nearly all actives have a fitted effect of over 45% in size
Method in brief: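 Compound-treated SBE-bla HEK 293T cells (5 hr, 37 C) were assessed for viability with CellTiter-Glo in parallel with the reporter read.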

[14] = Caspase-3/7 induction in CHO-K1 cells by small molecules, qHTS assay (AID 1346980); note: nearly all actives have a fitted effect of over 15% in size
Method in brief: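 Wild-type cells were seeded at 1,500 per well and settled 5 hr at 37 C, 5% CO2, then exposed to DMSO-dissolved compounds for 17 hr. Caspase-Glo 3/7 reagent was added, and luminescence was read after 30min at room temperature.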

[15] = target: Nuclear receptor subfamily 1 group I member 2 (Homo sapiens) (UniProt O75469); assay: Human pregnane X receptor (PXR) small molecule agonists, qHTS assay (AID 1346982); note: nearly all actives have a fitted effect of over 35% in size
Method in brief: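 Agonist mode qHTS: PXR-Luc HepG2 cells plated 5 hr before DMSO-dissolved compounds were pinned in, cultured 24 hr at 37 C, 5% CO2; ONE-Glo luminescence readout.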

[16] = qHTS assay to identify small molecule agonists of the TGF-beta/Smad signaling pathway (AID 1346859; active = well fitted activation curve with a large enough effect in the signal ratio in the repeat runs, not every such curve was filed as active; the % refers to the signal ratio; note: series mostly up to about 77 µM)
Method in brief: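 Beta-lactamase reporter activity downstream of Smad binding elements was measured in stably transfected HEK 293T cells; compounds were incubated for 5 hr, substrate for 2 hr at room temperature.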

[17] = target: Thyrotropin-releasing hormone receptor (Homo sapiens) (UniProt P34981); assay: qHTS assay to identify small molecule antagonists of the thyrotropin-releasing hormone receptor (TRHR) signaling pathway (AID 1346877; active = well fitted inhibition curve with a large enough effect in the repeat runs, not every such curve was filed as active; note: series mostly up to about 51 µM)
Method in brief: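 Cells (TRHR-HEK293) are plated and kept 18 h at 37 °C/5% CO2. A calcium-sensitive dye is added for 2 h, compound follows for 5 min at room temperature, and TRH is then given at 1 nM final.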

[18] = target: Nuclear receptor subfamily 1 group I member 2 (Rattus norvegicus) (UniProt Q9R1A7); assay: Rat pregnane X receptor (rPXR) activation by small molecules, qHTS assay (AID 1346983); conditions: rPXR luciferase reporter cells, One-Glo luminescence, 24 h; max activation: stronger effect = higher value; note: nearly all actives have a fitted effect of over 20% in size
Method in brief: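 Cell-based rPXR luciferase reporter assay, 2,000 cells per well, rested 5hr at 37 C before compound addition in DMSO, then 24 hr at 37 C. One-Glo reagent was added and luminescence read after 30 min at room temperature.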

[19] = target: Nuclear receptor subfamily 1 group I member 2 (Homo sapiens) (UniProt O75469); assay: CYP3A4 induction through human pregnane X receptor (PXR) by small molecules, qHTS assay (AID 1346984); note: nearly all actives have a fitted effect of over 40% in size
Method in brief: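 Steps: seed DPX-2 cells, 5 hr at 37C; pin-transfer compounds; 24 hr at 37C; add Luciferin-IPA (3uM final), 3 hr at 37C; add One-Glo, 30 min RT; read luminescence.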

[20] = target: Nuclear receptor subfamily 1 group I member 2 (Homo sapiens) (UniProt O75469); assay: Human pregnane X receptor (PXR) activation by small molecules, qHTS assay (AID 1346985); note: nearly all actives have a fitted effect of over 40% in size
Method in brief: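 DPX-2 cells (HepG2 co-transfected with a PXR response element and a CYP3A4-promoter luciferase construct) were seeded at 2,000 per well, rested 5 hr at 37C, then exposed to DMSO-dissolved compounds for 24 hr. Activation was read as luciferase luminescence.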

Chain of Nuclear receptor subfamily 1 group I member 2 (Homo sapiens) (O75469 whole entry, looked up): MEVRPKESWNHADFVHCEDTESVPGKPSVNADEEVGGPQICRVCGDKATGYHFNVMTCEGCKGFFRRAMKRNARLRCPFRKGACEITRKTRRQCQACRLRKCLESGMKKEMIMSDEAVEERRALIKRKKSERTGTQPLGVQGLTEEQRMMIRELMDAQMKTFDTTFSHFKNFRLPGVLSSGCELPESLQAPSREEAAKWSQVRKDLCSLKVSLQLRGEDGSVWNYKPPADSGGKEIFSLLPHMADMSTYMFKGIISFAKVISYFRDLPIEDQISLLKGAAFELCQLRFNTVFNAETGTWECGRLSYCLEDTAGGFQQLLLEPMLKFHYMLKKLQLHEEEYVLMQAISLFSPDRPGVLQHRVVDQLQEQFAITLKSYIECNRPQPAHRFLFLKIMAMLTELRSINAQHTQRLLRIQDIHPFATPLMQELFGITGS
Chain of Progesterone receptor (Homo sapiens) (P06401 whole entry, looked up): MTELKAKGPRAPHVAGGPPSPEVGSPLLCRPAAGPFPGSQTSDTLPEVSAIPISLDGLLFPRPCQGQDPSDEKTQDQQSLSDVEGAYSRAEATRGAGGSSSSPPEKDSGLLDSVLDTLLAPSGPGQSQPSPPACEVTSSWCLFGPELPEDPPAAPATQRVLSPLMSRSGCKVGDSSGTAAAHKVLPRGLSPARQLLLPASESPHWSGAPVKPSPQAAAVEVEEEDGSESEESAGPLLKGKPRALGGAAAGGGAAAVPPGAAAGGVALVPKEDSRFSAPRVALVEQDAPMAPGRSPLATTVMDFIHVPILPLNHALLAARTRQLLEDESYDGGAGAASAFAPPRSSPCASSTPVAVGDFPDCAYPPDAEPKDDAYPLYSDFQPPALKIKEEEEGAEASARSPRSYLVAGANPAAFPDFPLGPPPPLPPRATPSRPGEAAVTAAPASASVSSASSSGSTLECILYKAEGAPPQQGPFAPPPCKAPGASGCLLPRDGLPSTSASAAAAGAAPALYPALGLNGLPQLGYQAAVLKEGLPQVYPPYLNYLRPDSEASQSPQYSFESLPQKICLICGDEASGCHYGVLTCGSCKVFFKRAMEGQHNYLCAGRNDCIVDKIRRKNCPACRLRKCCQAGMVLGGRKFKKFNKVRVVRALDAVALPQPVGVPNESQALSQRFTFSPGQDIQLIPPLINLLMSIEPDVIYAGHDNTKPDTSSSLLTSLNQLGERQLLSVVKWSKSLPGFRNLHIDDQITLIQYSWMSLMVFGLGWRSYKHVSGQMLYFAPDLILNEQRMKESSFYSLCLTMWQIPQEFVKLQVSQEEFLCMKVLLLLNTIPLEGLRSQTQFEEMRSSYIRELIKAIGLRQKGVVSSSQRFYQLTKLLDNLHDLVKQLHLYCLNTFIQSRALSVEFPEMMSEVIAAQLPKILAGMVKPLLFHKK
Chain of Thyrotropin-releasing hormone receptor (Homo sapiens) (P34981 whole entry, looked up): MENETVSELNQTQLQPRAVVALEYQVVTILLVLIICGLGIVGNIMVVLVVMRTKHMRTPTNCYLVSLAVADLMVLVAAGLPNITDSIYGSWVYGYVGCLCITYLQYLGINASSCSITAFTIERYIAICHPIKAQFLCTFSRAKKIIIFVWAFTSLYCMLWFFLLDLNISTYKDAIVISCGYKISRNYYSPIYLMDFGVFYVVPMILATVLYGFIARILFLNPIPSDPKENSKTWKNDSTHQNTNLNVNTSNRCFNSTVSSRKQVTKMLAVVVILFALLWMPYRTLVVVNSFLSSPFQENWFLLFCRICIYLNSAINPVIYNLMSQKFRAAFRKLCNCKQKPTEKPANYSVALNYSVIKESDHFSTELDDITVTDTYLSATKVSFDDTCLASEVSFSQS
Chain of Cytochrome P450 2D6 (Homo sapiens) (P10635 whole entry, looked up): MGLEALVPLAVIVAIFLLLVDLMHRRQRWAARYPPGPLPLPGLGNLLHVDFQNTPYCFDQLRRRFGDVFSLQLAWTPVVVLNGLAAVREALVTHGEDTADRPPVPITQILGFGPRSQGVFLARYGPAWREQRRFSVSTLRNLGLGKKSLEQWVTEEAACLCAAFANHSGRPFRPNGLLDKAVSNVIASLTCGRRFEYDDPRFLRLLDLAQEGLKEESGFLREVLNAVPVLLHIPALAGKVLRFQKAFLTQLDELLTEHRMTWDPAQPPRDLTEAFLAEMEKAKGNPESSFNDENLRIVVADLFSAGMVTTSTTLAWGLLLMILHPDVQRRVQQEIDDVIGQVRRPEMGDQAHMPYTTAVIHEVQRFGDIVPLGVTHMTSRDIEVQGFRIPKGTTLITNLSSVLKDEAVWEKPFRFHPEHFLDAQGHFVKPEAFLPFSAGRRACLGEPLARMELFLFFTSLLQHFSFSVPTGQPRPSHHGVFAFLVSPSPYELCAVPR
Chain of Nuclear receptor subfamily 1 group I member 2 (Rattus norvegicus) (Q9R1A7 whole entry, looked up): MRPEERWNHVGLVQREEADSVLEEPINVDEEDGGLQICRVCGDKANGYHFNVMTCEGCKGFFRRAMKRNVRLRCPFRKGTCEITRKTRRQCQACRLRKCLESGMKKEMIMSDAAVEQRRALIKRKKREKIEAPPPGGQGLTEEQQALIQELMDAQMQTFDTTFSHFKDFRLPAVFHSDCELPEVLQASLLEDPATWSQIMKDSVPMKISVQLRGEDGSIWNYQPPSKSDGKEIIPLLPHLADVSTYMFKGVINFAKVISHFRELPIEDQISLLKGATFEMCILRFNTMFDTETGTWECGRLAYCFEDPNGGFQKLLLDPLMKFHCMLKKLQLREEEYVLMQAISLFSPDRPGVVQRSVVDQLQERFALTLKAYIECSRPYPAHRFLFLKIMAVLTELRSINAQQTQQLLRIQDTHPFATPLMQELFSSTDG

SMILES	Potency [1]	Potency [2]	Potency [3]	Potency [4]	Potency [5]	outcome [6]	Potency [7]	Potency [8]	Potency [9]	Potency [10]	Potency [11]	Potency [12]	outcome [13]	outcome [14]	Potency [15]	outcome [16]	outcome [17]	max activation [18]	Potency [19]	Potency [20]
CCCCC(CC)C(=O)OCCOCCOCCOCCOC(=O)C(CC)CCCC (stereo not given)	inactive	inactive	inactive	inactive	inactive	inactive	inactive	inactive	inactive	inactive	inactive	inactive	–	–	–	–	–	–	–	–
O=C(O)c1cccc(O)c1	inactive	inactive	inactive	inactive	inactive	inactive	–	inactive	inactive	inactive	inactive	inactive	inactive	inactive	inactive	–	–	–	–	–
NC(=O)Nc1ccc(Cl)cc1	inactive	inactive	inactive	inactive	inactive	inactive	–	inactive	inactive	inactive	–	inactive	inactive	inactive	inactive	–	–	–	–	–
O=C(O)c1cccnc1C(=O)O	inactive	inactive	inactive	inactive	inactive	inactive	–	inactive	inactive	inactive	inactive	inactive	inactive	–	inactive	inactive	–	–	–	–
O=C1NCCN1	inactive	inactive	inactive	inactive	inactive	inactive	–	inactive	inactive	inactive	inactive	21.5 µM (active)	inactive	inactive	inactive	–	–	–	–	–
CCN(CC)CCNC(=O)c1ccc(NC(C)=O)cc1	inactive	inactive	inactive	inactive	inactive	inactive	–	inactive	inactive	inactive	inactive	17.4 µM (active)	–	inactive	inactive	inactive	inactive	-1.35%	inactive	inactive
CN(C(=O)C(Cl)Cl)c1ccc(OC(=O)c2ccco2)cc1	inactive	inactive	inactive	inactive	inactive	inactive	inactive	inactive	inactive	inactive	–	inactive	inactive	inactive	–	–	inactive	–	–	–
CCOCCn1c(C2CCN(CCc3ccc(C(C)(C)C(=O)O)cc3)CC2)nc2ccccc21	inactive	inactive	inactive	inactive	inactive	inactive	inactive	inactive	inactive	inactive	inactive	inactive	–	inactive	inactive	inactive	inactive	–	–	–
